Experimental data from PubChem BioAssay (NCATS).
Results filed as inconclusive are left out. Activity calls are given as the source filed them. Calls follow the shape of the dose curve; as a rule, active = well fitted inhibition curve with a large enough effect; inconclusive = small, poorly fitted or top-dose-only effect; inactive = flat fitted curve, though single readings scatter.

What was measured:
[1] = qHTS profiling for inhibitors of Plasmodium falciparum proliferation (AID 504749);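 as to activity, negative = inhibition: 0% = DMSO vehicle and full inhibition = artemisinin control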; as to all read-outs here: nearly all actives have a fitted effect of over 60% in size; details: P. falciparum in erythrocytes, SYBR Green DNA, 72 h; for activity, negative = inhibition: at 28.7 µM (top of the series)
Outline: (§1)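 Each compound contacts P. falciparum-infected red blood cells for 72 h at 37 C; lysis buffer (Tris, EDTA, saponin, Triton X, SYBR Green I) is added and fluorescence measured next morning; values normalized to controls.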

3D7 = experiment: as above; details: P. falciparum in erythrocytes, SYBR Green DNA, 72 h; series mostly up to 28.7 µM
Outline: as §1

7G8 = experiment: as above; details: P. falciparum in erythrocytes, SYBR Green DNA, 72 h; series mostly up to 28.7 µM
Outline: as §1

AA1029 = experiment: as above; details: P. falciparum in erythrocytes, SYBR Green DNA, 72 h; series mostly up to 28.7 µM
Outline: as §1

AS120 = experiment: as above; details: P. falciparum in erythrocytes, SYBR Green DNA, 72 h; series mostly up to 28.7 µM
Outline: as §1

ATS189 = experiment: as above; details: P. falciparum in erythrocytes, SYBR Green DNA, 72 h; series mostly up to 28.7 µM
Outline: as §1

ATS95 = experiment: as above; details: P. falciparum in erythrocytes, SYBR Green DNA, 72 h; series mostly up to 28.7 µM
Outline: as §1

C2A = experiment: as above; details: P. falciparum in erythrocytes, SYBR Green DNA, 72 h; series mostly up to 28.7 µM
Outline: as §1

CP185 = experiment: as above; details: P. falciparum in erythrocytes, SYBR Green DNA, 72 h; series mostly up to 28.7 µM
Outline: as §1

CP191 = experiment: as above; details: P. falciparum in erythrocytes, SYBR Green DNA, 72 h; series mostly up to 28.7 µM
Outline: as §1

CP192 = experiment: as above; details: P. falciparum in erythrocytes, SYBR Green DNA, 72 h; series mostly up to 28.7 µM
Outline: as §1

CP194 = experiment: as above; details: P. falciparum in erythrocytes, SYBR Green DNA, 72 h; series mostly up to 28.7 µM
Outline: as §1

CP201 = experiment: as above; details: P. falciparum in erythrocytes, SYBR Green DNA, 72 h; series mostly up to 28.7 µM
Outline: as §1

CP203 = experiment: as above; details: P. falciparum in erythrocytes, SYBR Green DNA, 72 h; series mostly up to 28.7 µM
Outline: as §1

CP211 = experiment: as above; details: P. falciparum in erythrocytes, SYBR Green DNA, 72 h; series mostly up to 28.7 µM
Outline: as §1

CP215 = experiment: as above; details: P. falciparum in erythrocytes, SYBR Green DNA, 72 h; series mostly up to 28.7 µM
Outline: as §1

CP217 = experiment: as above; details: P. falciparum in erythrocytes, SYBR Green DNA, 72 h; series mostly up to 28.7 µM
Outline: as §1

CP237 = experiment: as above; details: P. falciparum in erythrocytes, SYBR Green DNA, 72 h; series mostly up to 28.7 µM
Outline: as §1

CP238 = experiment: as above; details: P. falciparum in erythrocytes, SYBR Green DNA, 72 h; series mostly up to 28.7 µM
Outline: as §1

CP247 = experiment: as above; details: P. falciparum in erythrocytes, SYBR Green DNA, 72 h; series mostly up to 28.7 µM
Outline: as §1
Potency is read from the fitted curve at half-maximal effect.

Cc1cc2nc3c(=O)[nH]c(=O)nc-3n(C[C@H](O)[C@H](O)[C@H](O)COP(=O)(O)OP(=O)(O)OC[C@H]3O[C@@H](n4cnc5c(N)ncnc54)[C@H](O)[C@@H]3O)c2cc1C
inactive: activity, negative = inhibition ([1]; parasite line A) -1.67% | activity, negative = inhibition ([1]; parasite line B) 14.9% | Potency (3D7) | Potency (7G8) | Potency (AA1029) | Potency (AS120) | Potency (ATS189) | Potency (ATS95) | Potency (C2A) | Potency (CP185) | Potency (CP191) | Potency (CP192) | Potency (CP194) | Potency (CP201) | Potency (CP203) | Potency (CP211) | Potency (CP215) | Potency (CP217) | Potency (CP237) | Potency (CP238)

Cc1cc(=O)c(C(=O)N[C@@H](C(=O)N[C@@H]2C(=O)N3C(C(=O)O)=C(CSc4nnnn4C)CS[C@H]23)c2ccc(O)cc2)c[nH]1
inactive: activity, negative = inhibition ([1]; parasite line A) 5.19% | activity, negative = inhibition ([1]; parasite line B) 9.95% | Potency (3D7) | Potency (7G8) | Potency (AA1029) | Potency (AS120) | Potency (ATS189) | Potency (ATS95) | Potency (C2A) | Potency (CP185) | Potency (CP191) | Potency (CP192) | Potency (CP194) | Potency (CP201) | Potency (CP203) | Potency (CP211) | Potency (CP215) | Potency (CP217) | Potency (CP237) | Potency (CP238) | Potency (CP247)

O=C(NNCNNC(=O)c1ccncc1)c1ccncc1
inactive: activity, negative = inhibition ([1]; parasite line A) 1.43% | activity, negative = inhibition ([1]; parasite line B) 9.6% | Potency (3D7) | Potency (7G8) | Potency (AA1029) | Potency (AS120) | Potency (ATS189) | Potency (ATS95) | Potency (C2A) | Potency (CP185) | Potency (CP191) | Potency (CP192) | Potency (CP194) | Potency (CP201) | Potency (CP203) | Potency (CP211) | Potency (CP215) | Potency (CP217) | Potency (CP237) | Potency (CP238) | Potency (CP247)

CC1C(=O)CC2C3(C)CCC2(C(C)C(=O)O)C(=O)C13 (stereo not given)
inactive: activity, negative = inhibition ([1]; parasite line A) 5.64% | activity, negative = inhibition ([1]; parasite line B) 13.7% | Potency (3D7) | Potency (7G8) | Potency (AA1029) | Potency (AS120) | Potency (ATS189) | Potency (ATS95) | Potency (C2A) | Potency (CP185) | Potency (CP191) | Potency (CP192) | Potency (CP194) | Potency (CP201) | Potency (CP203) | Potency (CP211) | Potency (CP215) | Potency (CP217) | Potency (CP237) | Potency (CP238) | Potency (CP247)

CN(Cc1ccccc1)Cc1ccccc1
inactive: activity, negative = inhibition ([1]; parasite line A) 9.08% | activity, negative = inhibition ([1]; parasite line B) -0.726% | Potency (3D7) | Potency (7G8) | Potency (AA1029) | Potency (AS120) | Potency (ATS189) | Potency (ATS95) | Potency (C2A) | Potency (CP185) | Potency (CP191) | Potency (CP192) | Potency (CP194) | Potency (CP201) | Potency (CP203) | Potency (CP211) | Potency (CP215) | Potency (CP217) | Potency (CP237) | Potency (CP238) | Potency (CP247)

CCN(CC)CCC(=O)N1c2ccccc2Sc2ccc(C(F)(F)F)cc21
active: Potency (7G8) 11.2 µM
inactive: activity, negative = inhibition ([1]; parasite line A) -4.68% | activity, negative = inhibition ([1]; parasite line B) -16.3% | Potency (3D7) | Potency (AA1029) | Potency (AS120) | Potency (ATS189) | Potency (ATS95) | Potency (C2A) | Potency (CP185) | Potency (CP191) | Potency (CP192) | Potency (CP194) | Potency (CP201) | Potency (CP203) | Potency (CP211) | Potency (CP215) | Potency (CP217) | Potency (CP237) | Potency (CP238)

CC(=O)Nc1ccc(OC(=O)c2ccccc2O)cc1
inactive: activity, negative = inhibition ([1]; parasite line A) -9.69% | activity, negative = inhibition ([1]; parasite line B) 13.7% | Potency (3D7) | Potency (7G8) | Potency (AA1029) | Potency (AS120) | Potency (ATS189) | Potency (ATS95) | Potency (C2A) | Potency (CP185) | Potency (CP191) | Potency (CP192) | Potency (CP194) | Potency (CP201) | Potency (CP203) | Potency (CP211) | Potency (CP215) | Potency (CP217) | Potency (CP237) | Potency (CP238) | Potency (CP247)

CC12CCC(C[N+](C)(CCC[N+](C)(C)C)C1)C2(C)C (stereo not given)
inactive: activity, negative = inhibition ([1]; parasite line A) 7.03% | activity, negative = inhibition ([1]; parasite line B) 18.6% | Potency (3D7) | Potency (7G8) | Potency (AA1029) | Potency (AS120) | Potency (ATS189) | Potency (ATS95) | Potency (C2A) | Potency (CP185) | Potency (CP191) | Potency (CP192) | Potency (CP194) | Potency (CP201) | Potency (CP203) | Potency (CP211) | Potency (CP215) | Potency (CP217) | Potency (CP237) | Potency (CP238) | Potency (CP247)

NCCN
inactive: activity, negative = inhibition ([1]; parasite line A) 5.04% | activity, negative = inhibition ([1]; parasite line B) 2.26% | Potency (3D7) | Potency (7G8) | Potency (AA1029) | Potency (AS120) | Potency (ATS189) | Potency (ATS95) | Potency (C2A) | Potency (CP185) | Potency (CP191) | Potency (CP192) | Potency (CP194) | Potency (CP201) | Potency (CP203) | Potency (CP211) | Potency (CP215) | Potency (CP217) | Potency (CP237) | Potency (CP238) | Potency (CP247)

O=C1N=C2SCCN2C(=O)C1Cc1ccc(Cl)cc1 (stereo not given)
inactive: activity, negative = inhibition ([1]; parasite line A) 18.3% | activity, negative = inhibition ([1]; parasite line B) 17.2% | Potency (3D7) | Potency (7G8) | Potency (AA1029) | Potency (AS120) | Potency (ATS189) | Potency (ATS95) | Potency (C2A) | Potency (CP185) | Potency (CP191) | Potency (CP192) | Potency (CP194) | Potency (CP201) | Potency (CP203) | Potency (CP211) | Potency (CP215) | Potency (CP217) | Potency (CP237) | Potency (CP238) | Potency (CP247)

CN=C1C=CC(=C(c2ccc(N(C)C)cc2)c2ccc(N(C)C)cc2)C=C1
active: Potency ([1]; parasite line A) 0.562 µM | Potency ([1]; parasite line B) 0.398 µM | Potency (3D7) 0.708 µM | Potency (7G8) 0.282 µM | Potency (AA1029) 0.708 µM | Potency (AS120) 1 µM | Potency (ATS189) 0.447 µM | Potency (ATS95) 1.12 µM | Potency (C2A) 0.447 µM | Potency (CP185) 0.447 µM | Potency (CP191) 0.282 µM | Potency (CP192) 0.849 µM | Potency (CP194) 0.953 µM | Potency (CP201) 1.2 µM | Potency (CP203) 1.2 µM | Potency (CP211) 0.757 µM | Potency (CP215) 0.953 µM | Potency (CP217) 0.316 µM | Potency (CP237) 0.398 µM | Potency (CP238) 0.562 µM | Potency (CP247) 0.708 µM

CCC(C)[C@@H](N)C(=O)O (stereo not given in full)
inactive: activity, negative = inhibition ([1]; parasite line A) 11.4% | activity, negative = inhibition ([1]; parasite line B) 24.4% | Potency (3D7) | Potency (7G8) | Potency (AA1029) | Potency (AS120) | Potency (ATS189) | Potency (ATS95) | Potency (C2A) | Potency (CP185) | Potency (CP191) | Potency (CP192) | Potency (CP194) | Potency (CP201) | Potency (CP203) | Potency (CP211) | Potency (CP215) | Potency (CP217) | Potency (CP237) | Potency (CP238) | Potency (CP247)
